Source: ChEMBL document CHEMBL3988442, “University of Dundee, Small-Polar-MMV Screening Library” (2021)
For some of these results: Entries with a potency or affinity are not part of this list.

Assays:
Parameters in all cases: scale not given: direction of the effect not stated beside the values
[1] = biological target: Protein translocase subunit SecA (Escherichia coli (strain K12)) (UniProt P10408); test: Assay to Identify E. coli SecA ATPase Inhibitors; type: functional; settings: 30 µM
[2] = biological target: T1, Ubiquitin-activating enzyme e1, putative (Leishmania donovani (strain BPK282A1)) (UniProt E9BSI1); test: Leishmania donovani Ubiquitin Activating Enzyme (LdE1); type: functional; settings: 30 µM
T1 sequence (whole entry): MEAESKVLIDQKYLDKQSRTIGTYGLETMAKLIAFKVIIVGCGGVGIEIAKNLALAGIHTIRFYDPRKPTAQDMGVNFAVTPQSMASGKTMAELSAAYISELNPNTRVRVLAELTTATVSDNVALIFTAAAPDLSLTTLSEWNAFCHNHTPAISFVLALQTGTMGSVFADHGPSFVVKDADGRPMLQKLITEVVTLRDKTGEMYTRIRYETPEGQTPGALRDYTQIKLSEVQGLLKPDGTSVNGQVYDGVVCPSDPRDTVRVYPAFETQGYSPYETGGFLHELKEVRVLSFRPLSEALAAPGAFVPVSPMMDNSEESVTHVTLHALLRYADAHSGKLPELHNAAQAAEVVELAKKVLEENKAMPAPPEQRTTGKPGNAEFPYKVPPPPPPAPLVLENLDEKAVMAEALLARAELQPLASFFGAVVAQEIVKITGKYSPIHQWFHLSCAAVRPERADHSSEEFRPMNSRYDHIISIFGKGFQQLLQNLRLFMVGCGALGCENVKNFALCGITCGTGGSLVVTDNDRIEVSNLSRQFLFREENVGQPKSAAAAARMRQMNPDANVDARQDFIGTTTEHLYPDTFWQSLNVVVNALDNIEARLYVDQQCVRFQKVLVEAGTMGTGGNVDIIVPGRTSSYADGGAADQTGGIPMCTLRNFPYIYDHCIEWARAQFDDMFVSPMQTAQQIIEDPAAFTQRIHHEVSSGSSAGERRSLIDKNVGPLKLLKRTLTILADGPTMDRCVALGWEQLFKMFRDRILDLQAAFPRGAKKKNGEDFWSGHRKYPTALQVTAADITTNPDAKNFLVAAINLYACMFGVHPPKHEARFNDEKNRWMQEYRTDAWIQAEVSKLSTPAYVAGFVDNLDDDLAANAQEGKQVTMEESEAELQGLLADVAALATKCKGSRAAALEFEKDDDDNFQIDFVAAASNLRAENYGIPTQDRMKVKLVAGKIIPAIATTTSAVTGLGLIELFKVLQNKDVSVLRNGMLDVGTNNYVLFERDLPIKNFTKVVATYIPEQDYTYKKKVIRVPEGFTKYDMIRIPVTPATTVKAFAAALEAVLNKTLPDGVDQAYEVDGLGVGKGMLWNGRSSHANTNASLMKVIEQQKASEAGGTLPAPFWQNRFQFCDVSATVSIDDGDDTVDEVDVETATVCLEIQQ

[3] = biological target: AMP-activated protein kinase, AMPK (Homo sapiens) (UniProt P54646+O43741+P54619+Q9UGJ0+Q9Y478+Q13131+Q9UGI9); test: AMP-dependent Kinase enzyme assay. An in vitro enzyme assay that detects ADP turnover that is directly proportional to AMPK activity. This uses naive AMPK that is activated during the assay with MK-8722; type: functional; settings: 30 µM
[4] = biological target: Sialic acid-binding Ig-like lectin 9 (Homo sapiens) (UniProt Q9Y336); test: Hs-Siglec9 ALPHAscreen SOP 20170721; settings: 10 µM
Sequence of Sialic acid-binding Ig-like lectin 9 (Homo sapiens) (Q9Y336 whole entry): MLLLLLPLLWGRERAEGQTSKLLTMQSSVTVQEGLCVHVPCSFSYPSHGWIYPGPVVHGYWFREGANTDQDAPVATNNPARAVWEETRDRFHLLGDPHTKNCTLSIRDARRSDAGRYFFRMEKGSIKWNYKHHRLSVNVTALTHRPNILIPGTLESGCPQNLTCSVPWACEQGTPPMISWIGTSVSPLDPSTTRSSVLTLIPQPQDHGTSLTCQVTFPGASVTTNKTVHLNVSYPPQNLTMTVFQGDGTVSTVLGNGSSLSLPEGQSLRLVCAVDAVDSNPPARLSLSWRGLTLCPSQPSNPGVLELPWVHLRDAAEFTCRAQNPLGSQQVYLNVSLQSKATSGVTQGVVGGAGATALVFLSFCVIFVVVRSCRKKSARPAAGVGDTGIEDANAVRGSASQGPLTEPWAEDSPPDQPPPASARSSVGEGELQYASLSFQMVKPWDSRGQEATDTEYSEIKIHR

Trypanosoma cruzi = test: Trypanosoma cruzi phosphomannomutase and mannose-1-phosphate guanylyltransferase assay; type: functional; settings: 10 µM
[5] = biological target: T2, Arginase-2, mitochondrial (Homo sapiens) (UniProt P78540); test: in vitro enzyme assay to detect the production of urea directly proportional to the activity of Arginase II; type: functional; settings: 33.3 µM; note: in the data most compounds retested in dose-response had high values
T2 sequence (whole entry): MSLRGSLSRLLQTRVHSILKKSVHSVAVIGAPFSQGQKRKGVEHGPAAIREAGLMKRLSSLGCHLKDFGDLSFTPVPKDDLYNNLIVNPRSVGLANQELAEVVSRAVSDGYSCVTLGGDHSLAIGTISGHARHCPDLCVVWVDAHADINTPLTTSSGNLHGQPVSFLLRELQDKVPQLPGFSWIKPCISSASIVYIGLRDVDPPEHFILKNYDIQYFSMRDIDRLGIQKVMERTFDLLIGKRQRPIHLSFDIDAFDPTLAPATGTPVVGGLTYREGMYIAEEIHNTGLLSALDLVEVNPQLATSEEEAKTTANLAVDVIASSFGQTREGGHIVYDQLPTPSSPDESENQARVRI

[6] = biological target: T3, Proteasome subunit beta (Trypanosoma cruzi) (UniProt O96673); test: Trypanosoma cruzi proteasome chymotrypsin-like activity (TcProtChymo) assay.; note: in the data most compounds retested in dose-response had high values; type: functional; settings: 9.37 µM
T3 sequence (whole entry): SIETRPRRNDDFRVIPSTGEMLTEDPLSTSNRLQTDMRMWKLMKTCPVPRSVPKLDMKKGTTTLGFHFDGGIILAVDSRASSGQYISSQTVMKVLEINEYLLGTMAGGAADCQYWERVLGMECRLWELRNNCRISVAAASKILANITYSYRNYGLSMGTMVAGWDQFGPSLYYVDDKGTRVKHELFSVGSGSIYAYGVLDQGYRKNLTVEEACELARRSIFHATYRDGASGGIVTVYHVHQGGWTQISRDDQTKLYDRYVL

Homo sapiens = organism: Homo sapiens; test: To identify inhibition of the IFN signalling (Jak-Stat) pathway via expression of an eGFP reporter gene under the control of an IFN-stimulated response element (ISRE) containing MxA promoter.; type: functional; settings: 30 µM
[7] = biological target: T4, Tyrosyl-tRNA synthetase, putative (Trypanosoma cruzi (strain CL Brener)) (UniProt Q4DSP6); test: Trypanosoma cruzi tyrosyl tRNA synthetase (TcYRS) _High Tyrosine SOP; type: functional; settings: 30 µM; note: in the data most compounds retested in dose-response had high values
T4 sequence (whole entry): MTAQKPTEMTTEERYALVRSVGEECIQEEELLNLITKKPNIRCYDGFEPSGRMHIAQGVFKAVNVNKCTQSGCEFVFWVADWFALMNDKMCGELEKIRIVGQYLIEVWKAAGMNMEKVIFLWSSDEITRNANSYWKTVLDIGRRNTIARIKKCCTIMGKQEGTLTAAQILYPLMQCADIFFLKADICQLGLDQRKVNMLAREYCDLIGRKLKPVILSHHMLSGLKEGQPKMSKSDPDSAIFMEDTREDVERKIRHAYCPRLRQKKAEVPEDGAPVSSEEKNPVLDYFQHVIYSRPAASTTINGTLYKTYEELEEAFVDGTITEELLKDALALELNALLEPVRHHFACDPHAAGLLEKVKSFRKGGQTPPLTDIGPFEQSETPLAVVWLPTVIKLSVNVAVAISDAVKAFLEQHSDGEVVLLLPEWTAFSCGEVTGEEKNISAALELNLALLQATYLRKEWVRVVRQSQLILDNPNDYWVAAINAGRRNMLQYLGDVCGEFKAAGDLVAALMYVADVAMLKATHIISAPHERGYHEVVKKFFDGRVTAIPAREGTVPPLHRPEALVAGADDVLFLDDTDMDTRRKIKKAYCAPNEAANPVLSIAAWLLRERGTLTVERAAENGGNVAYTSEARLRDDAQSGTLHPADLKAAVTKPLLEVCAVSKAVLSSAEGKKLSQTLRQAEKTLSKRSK

[8] = biological target: T4, Tyrosyl-tRNA synthetase, putative (Trypanosoma cruzi (strain CL Brener)); test: Trypanosoma cruzi tyrosyl tRNA synthetase (TcYRS) SOP; type: functional; settings: 30 µM
[9] = biological target: Chromo domain-containing protein 1 (Saccharomyces cerevisiae (strain ATCC 204508 / S288c) (Baker's yeast)) (UniProt P32657); test: ScCHD-1 Enzyme Inhibition Assay; type: functional; settings: 30 µM; note: in the data most compounds retested in dose-response had high values
Sequence of Chromo domain-containing protein 1 (Saccharomyces cerevisiae (strain ATCC 204508 / S288c) (Baker's yeast)) (P32657 whole entry, the tested form may be a part): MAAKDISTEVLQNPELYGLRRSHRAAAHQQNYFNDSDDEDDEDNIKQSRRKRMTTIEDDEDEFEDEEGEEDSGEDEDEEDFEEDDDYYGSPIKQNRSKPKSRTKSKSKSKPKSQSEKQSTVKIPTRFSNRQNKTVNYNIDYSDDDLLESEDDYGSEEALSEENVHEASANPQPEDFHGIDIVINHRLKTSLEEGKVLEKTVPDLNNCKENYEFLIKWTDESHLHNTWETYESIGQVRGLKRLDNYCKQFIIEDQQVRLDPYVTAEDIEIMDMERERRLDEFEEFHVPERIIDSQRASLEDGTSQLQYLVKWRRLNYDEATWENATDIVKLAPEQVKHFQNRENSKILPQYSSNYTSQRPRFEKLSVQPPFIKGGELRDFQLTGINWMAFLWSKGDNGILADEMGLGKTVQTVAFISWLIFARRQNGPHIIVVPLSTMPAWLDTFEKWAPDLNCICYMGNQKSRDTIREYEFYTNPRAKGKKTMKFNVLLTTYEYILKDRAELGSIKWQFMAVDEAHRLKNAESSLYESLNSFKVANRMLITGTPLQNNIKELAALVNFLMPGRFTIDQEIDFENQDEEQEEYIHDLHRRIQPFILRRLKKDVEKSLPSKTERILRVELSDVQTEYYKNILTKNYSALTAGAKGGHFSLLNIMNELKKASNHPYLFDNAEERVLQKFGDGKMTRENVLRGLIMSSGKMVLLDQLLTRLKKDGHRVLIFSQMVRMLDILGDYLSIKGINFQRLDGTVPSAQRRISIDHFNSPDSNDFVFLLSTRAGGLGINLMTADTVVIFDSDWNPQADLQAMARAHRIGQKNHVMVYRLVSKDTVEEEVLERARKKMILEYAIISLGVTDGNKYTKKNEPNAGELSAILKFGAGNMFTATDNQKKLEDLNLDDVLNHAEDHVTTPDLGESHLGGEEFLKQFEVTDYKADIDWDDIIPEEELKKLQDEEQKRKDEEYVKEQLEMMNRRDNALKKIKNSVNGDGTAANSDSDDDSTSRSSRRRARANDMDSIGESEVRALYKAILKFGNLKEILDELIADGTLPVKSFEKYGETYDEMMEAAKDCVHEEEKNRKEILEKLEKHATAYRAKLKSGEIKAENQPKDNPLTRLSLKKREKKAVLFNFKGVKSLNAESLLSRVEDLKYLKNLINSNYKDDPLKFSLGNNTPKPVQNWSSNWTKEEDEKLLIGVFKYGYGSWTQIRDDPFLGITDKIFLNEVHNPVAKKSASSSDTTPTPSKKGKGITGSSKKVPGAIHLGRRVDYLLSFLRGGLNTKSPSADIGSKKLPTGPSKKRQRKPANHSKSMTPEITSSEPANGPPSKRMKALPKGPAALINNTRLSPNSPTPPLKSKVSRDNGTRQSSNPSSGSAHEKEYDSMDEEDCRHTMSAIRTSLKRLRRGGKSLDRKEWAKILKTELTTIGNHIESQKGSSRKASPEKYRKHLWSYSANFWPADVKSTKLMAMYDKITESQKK

Sequence of Protein translocase subunit SecA (Escherichia coli (strain K12)) (P10408 whole entry): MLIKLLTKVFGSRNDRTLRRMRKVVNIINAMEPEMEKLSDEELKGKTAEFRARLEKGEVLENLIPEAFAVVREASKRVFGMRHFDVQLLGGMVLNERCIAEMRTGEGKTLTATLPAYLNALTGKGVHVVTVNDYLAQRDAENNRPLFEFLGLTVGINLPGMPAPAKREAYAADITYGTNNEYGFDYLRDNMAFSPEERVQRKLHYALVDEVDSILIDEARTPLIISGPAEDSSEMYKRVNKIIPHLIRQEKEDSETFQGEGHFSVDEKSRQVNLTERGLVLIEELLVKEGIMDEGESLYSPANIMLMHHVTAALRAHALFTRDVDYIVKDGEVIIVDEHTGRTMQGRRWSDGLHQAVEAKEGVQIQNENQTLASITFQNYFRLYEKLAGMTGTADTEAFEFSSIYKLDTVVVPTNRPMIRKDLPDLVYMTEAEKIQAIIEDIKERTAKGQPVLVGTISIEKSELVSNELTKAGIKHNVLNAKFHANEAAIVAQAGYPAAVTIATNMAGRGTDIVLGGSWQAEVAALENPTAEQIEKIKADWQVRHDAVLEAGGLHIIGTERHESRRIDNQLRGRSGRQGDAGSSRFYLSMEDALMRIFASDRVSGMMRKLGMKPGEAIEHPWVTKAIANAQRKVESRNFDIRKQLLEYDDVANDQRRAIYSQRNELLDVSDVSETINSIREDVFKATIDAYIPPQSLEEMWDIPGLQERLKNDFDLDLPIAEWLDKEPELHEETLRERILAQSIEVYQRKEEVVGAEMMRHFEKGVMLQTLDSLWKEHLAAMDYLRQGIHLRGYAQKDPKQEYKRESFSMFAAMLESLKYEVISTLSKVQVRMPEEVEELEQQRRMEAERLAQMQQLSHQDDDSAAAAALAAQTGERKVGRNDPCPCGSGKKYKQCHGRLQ

| Structure (SMILES) | Percent Effect [1] [%] | Percent Effect [2] [%] | Percent Effect [3] [%] | Percent Effect [4] [%] | Percent Effect (Trypanosoma cruzi) [%] | Percent Effect [5] [%] | Percent Effect [6] [%] | Percent Effect (Homo sapiens) [%] | Percent Effect [7] [%] | Percent Effect [8] [%] | Percent Effect [9] [%] |
| --- | --- | --- | --- | --- | --- | --- | --- | --- | --- | --- | --- |
| Cc1nnc2n1CCN(C(=O)c1cc(C)n(-c3ccccn3)c1C)C2 | -5.88 | 13.2 | -9.47 | 3.77 | -1.03 | 3.6 | 17 | 4.26 | 4.43 | 13.6 | 2.79 |
| CC(C)c1csc(C2CCCN(C(=O)c3ncccn3)C2)n1 (stereo not given) | -4.12 | -2.7 | 4.03 | -10.4 | -4.99 | -0.744 | 3.69 | 7.7 | -3.23 | -3.7 | -2.9 |
| CCC(CNC(=O)Nc1cnn(CC)c1)N1CCCC1 (stereo not given) | 0.765 | 17.7 | -9.29 | -3.26 | -6.33 | 3.04 | 8.27 | 8.67 | 3.45 | 16.5 | -5.82 |
| Fc1ccc(CN2CC[C@H]3O[C@@H](COCC4CCOCC4)CC[C@H]32)cc1 | -5.06 | 5.33 | 10.6 | -6.01 | -7.48 | -0.233 | 3.08 | 17.6 | -1.06 | -1.28 | -7.73 |
| COc1c(CNC2CCN(C(=O)C3CC3)CC2)c(C(C)C)nn1C | -4.71 | 21.1 | -4.53 | -2.41 | -4.95 | 1.44 | -0.0846 | 15.4 | 6.4 | 18.5 | -3.47 |
| Cc1cnc2c(S(=O)(=O)NCC3CCN(C4CC4)C3)cccc2c1 (stereo not given) | -4.76 | -2.63 | -3.93 | -5.34 | 5.32 | -3.6 | -7.53 | -27.5 | 11.3 | 6.17 | 6.25 |
| CCc1nnc2n1CCN(C(=O)C(C)COCc1ccccc1)C2 (stereo not given) | -1.9 | 10.5 | 0.611 | -4.15 | 7.94 | -1.44 | 6.68 | -1.54 | 3.45 | 16.1 | -2.72 |
| Cc1[nH]nc2ncc(C(=O)N3CCN(CC(C)C)CC3)cc12 | -2.98 | 15.8 | 10.4 | -2.95 | 7.56 | -3.24 | 7.36 | -2.6 | 8.37 | 23.5 | -7.62 |
| Cc1nn(C)c(C)c1C(=O)N1CCOCC1CC(=O)c1ccco1 (stereo not given) | -2.08 | 0 | 5.49 | 5.37 | 4.19 | -8.28 | -0.0959 | -9.68 | 0 | 7.79 | -0.43 |
| c1ccc(-c2nc(CN3CCCC(Cn4cncn4)C3)co2)cc1 (stereo not given) | -0.495 | 29.1 | -4 | -3.43 | 1.54 | -5.81 | 18.2 | 14.8 | 6.25 | 10.1 | -13.6 |
| Cc1nc(C)n(C2CCCN(C(=O)c3csnn3)C2)n1 (stereo not given) | -2.6 | 21.6 | -13 | -1.58 | -2.92 | -7.21 | 16.2 | 15.5 | 4.43 | 18.5 | -4.56 |
| NCC1CN(c2nc(-c3ccccc3)nc3c2CCNCC3)CCO1 (stereo not given) | -3.14 | 2.74 | -7.79 | 3.51 | 9.32 | 0.798 | -1.11 | 4.88 | 24 | 28.4 | 0.577 |
| CN(CCOc1cccc(CN)c1)C1CCOCC1 | 1.04 | 2.7 | -5.71 | -2.08 | 1.54 | -5.24 | 7.41 | -5.29 | 1.59 | 9.76 | 13.5 |
| O=C(CCc1ccc(Br)cc1F)NS(=O)(=O)c1ccc2c(c1)OCCO2 | -4.85 | -6.33 | 13.3 | 0.4 | -2.15 | 1.07 | 4.97 | 18.6 | -18.8 | -17.7 | -2.67 |
| CC(C)C(NC(=O)NCC1(CO)CC1)c1nnc2n1CCC2 (stereo not given) | -7.18 | 13.5 | 2.82 | 15.2 | 2.54 | 4.58 | 11.2 | 10.4 | 7.92 | 11 | -9.98 |
| O=c1cc(Cn2ccnc2)nc2n1CCCN(Cc1ccsc1)C2 | -4.06 | 4 | 0.478 | 7 | -5.7 | -6.51 | 13.3 | -7.79 | 7.41 | 5.13 | -8.3 |
| O=C(c1cnccn1)N1CCc2ncnc(-c3cccnc3)c2CC1 | -5.31 | 2.67 | -1.38 | -1.29 | 0.386 | -43.5 | 6.33 | -9.47 | 0 | 5 | -3.12 |
| CN(C)C(=O)N1CCOCC2(CCN(c3ncccn3)C2)C1 (stereo not given) | -4.78 | 8.11 | -5.27 | 28.6 | 6.35 | -1.24 | 5.75 | -36.2 | 6.45 | 11.1 | -5.72 |
| O=C(c1ccccn1)N1CCCC(c2nccn2CC2CCC2)C1 (stereo not given) | -7.93 | 0 | -15.1 | 2.39 | -2.35 | -2.27 | 3.37 | 7.95 | 0 | 0 | -2.91 |
| CCc1noc(C(C)N2CCC(C(=O)Nc3cnn(CC)c3)CC2)n1 (stereo not given) | -1.91 | 1.27 | 3.92 | -3.56 | 1.54 | 2.37 | 7.72 | 8.57 | -4.17 | -10.1 | -28.9 |
